# Results: the supplement of paper PMC3334620
# Whole data set: some 33,000 sequences, median “E-score (-0.5 to 0.5)” near -0.036, cut for the highest 2% near 0.37. The entries come from a sample that favours the highest values as a whole.
# Biological target: T1, Yer064c (UniProt P40041)
# T1 sequence: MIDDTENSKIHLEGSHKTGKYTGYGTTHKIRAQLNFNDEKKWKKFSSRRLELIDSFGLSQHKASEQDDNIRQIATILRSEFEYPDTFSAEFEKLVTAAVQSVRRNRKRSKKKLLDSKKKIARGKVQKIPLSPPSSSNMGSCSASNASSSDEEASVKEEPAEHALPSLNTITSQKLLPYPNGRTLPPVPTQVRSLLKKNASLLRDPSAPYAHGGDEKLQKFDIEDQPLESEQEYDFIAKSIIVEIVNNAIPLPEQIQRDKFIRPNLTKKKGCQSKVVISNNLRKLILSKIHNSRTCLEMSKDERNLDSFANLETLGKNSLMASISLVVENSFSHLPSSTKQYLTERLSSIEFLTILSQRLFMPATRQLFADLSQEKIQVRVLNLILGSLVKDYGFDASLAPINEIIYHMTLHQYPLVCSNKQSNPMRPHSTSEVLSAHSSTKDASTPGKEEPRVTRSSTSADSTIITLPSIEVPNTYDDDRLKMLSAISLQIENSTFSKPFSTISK
# Assay: PBM E-score (8-mer binding enrichment) (E-score (-0.5 to 0.5)); higher = stronger / more preferred TF binding
# Conditions: protein concentration: 200 nM; construct: GST-full length
# Method: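 Universal 'all 10-mer' protein binding microarrays (Agilent AMADID 015681) probed with GST-tagged S. cerevisiae TFs (full-length or DBD) made by in vitro transcription/translation (PURExpress), about 100-200 nM. Bound TF was detected with fluorescent anti-GST. Each ungapped 8-mer (which stands for itself and its reverse complement) is scored by the PBM enrichment score (E-score), a modified Wilcoxon-Mann-Whitney statistic from -0.5 to +0.5, computed with the Universal PBM Analysis Suite. Scale: above 0.35 generally sequence-specific binding.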
row,Sequence,PBM E-score
1,CTAAACTA,0.0923
2,AAGTTGTA,-0.0146
3,GAATCAAC,0.358
4,CGAGTCCA,0.0419
5,TACGACTA,0.415
6,CGAATCAC,0.4
7,GGGTGGGA,-0.139
8,AAGACTAA,0.442
9,GACTCAAA,0.48
10,CGTCTTAC,-0.141
11,CGTCACTA,0.0406
12,AAAGTCAA,0.319
13,AGGATAGG,-0.0969
14,CACGAGTG,-0.125
15,AATAGTCA,0.478
16,CCCGAGTC,0.329
17,ATGACCGA,-0.0163
18,AAGAGAGG,-0.104
19,CGTCAGCC,-0.135
20,CCGGGCCC,-0.315
21,AGAGCTGA,0.0408
22,CATGATGA,0.261
23,ATTCATGC,0.137
24,CCCGGCGG,-0.182
25,CGATGAAA,0.0671

row,Sequence,PBM E-score
1,AACGCTCA,-0.103
2,CGATAGTC,0.422
3,GTCCTCAA,0.159
4,AGAGAGGG,-0.162
5,GACTCTGC,0.376
6,CCCGCATA,-0.019
7,ACTCACCG,0.384
8,CACTCACC,0.207
9,CGACTCGC,0.361
10,GCTAGTCA,0.448
11,ACTGAGTG,0.161
12,GAGGCGGA,-0.0783
13,CCGAATCA,0.348
14,AAATGAGC,0.058
15,GGATTCAA,0.18
16,CAGCAAGA,-0.11
17,ACGTCTAA,0.0568
18,TCAGCGAA,0.186
19,CGGAATCA,0.392
20,CGCTATTC,-0.0435
21,GGAGTCCC,0.189
22,CCCATTAA,-0.0295
23,ATTCAGAA,0.139
24,GGTCACTA,-0.234
25,CTGCGGTC,-0.245

row,Sequence,PBM E-score
1,CGGCGATA,0.143
2,AATGAATC,0.39
3,GGGAATCA,0.418
4,GGACCTAC,-0.132
5,ACTAGTCC,0.164
6,CATCATCG,0.125
7,TATCATCA,0.0107
8,CAAGACTC,0.429
9,ACAATCAC,0.351
10,AGGTAGTA,0.0729
11,TACTCAAA,0.201
12,AAGTCCCT,-0.127
13,AGTCATCG,0.492
14,CACTAGTC,0.274
15,GCGATCCA,-0.145
16,GCGACTTA,0.266
17,ACACACGG,0.0742
18,ATATCGGC,-0.169
19,CTCACTCC,0.0635
20,CCACTCAC,-0.0373
21,ACGGCTAT,-0.24
22,CCTGACAC,0.023
23,CCGACTTA,0.263
24,AATTGACC,-0.0998
25,AGCAGAGC,-0.137

row,Sequence,PBM E-score
1,AACGACTC,0.427
2,AGTCTTGG,0.315
3,ACAGTCGG,0.181
4,GTTACTAA,0.184
5,AGTAAGAT,0.0659
6,TCGACTAA,0.373
7,AACTCAAC,0.123
8,CCTGAGGC,-0.16
9,CAGAGTCC,0.212
10,GCTGAGTA,0.212
11,GACTAGTA,0.391
12,CCGGTGTA,-0.162
13,ATAGAACC,0.0363
14,AACTGACC,-0.163
15,AGTCATGC,0.487
16,CTCGCGCA,-0.0489
17,GCTGTAGA,-0.0534
18,CGTCAACG,0.0184
19,AATCTTCT,0.201
20,GGGACGCA,-0.165
21,AACCGTGT,0.0249
22,CGCGACCC,-0.0841
23,AGTCGTCA,0.389
24,CTTAGTTC,0.0883
25,GCTAATTA,0.0849

row,Sequence,PBM E-score
1,GCGAACGC,-0.058
2,TACGGCGA,-0.108
3,AAAAGTCA,0.374
4,TAGGACTA,0.357
5,AATTAGTA,0.103
6,CTGAGTCC,0.402
7,CCGAATCC,-0.186
8,CGTAGTCC,0.262
9,AATCAGTG,0.239
10,ACAATCAT,0.385
11,TAGTCGGA,0.288
12,GAACTAGA,0.0303
13,AAAGACAT,-0.156
14,AATGGGGA,-0.288
15,AGACGACG,-0.265
16,ATTAGGCC,0.00222
17,CCATCCGA,0.161
18,AGTCACCA,0.469
19,ACGTCAAC,0.0642
20,GATTCACC,0.372
21,AGAGACTC,0.386
22,AGCGACCA,-0.173
23,AATACCAG,-0.0862
24,CTTAATCA,0.45
25,CAAAGTCA,0.399

row,Sequence,PBM E-score
1,CATCACCA,-0.0269
2,ACCAACTG,-0.097
3,AACGAGTC,0.42
4,GTTCAAGA,0.0547
5,CAGACTCA,0.396
6,AGAACGTG,-0.217
7,CGAGTCCG,0.272
8,CGTCGCTA,-0.0862
9,AAGATACG,-0.0653
10,CCTTACAG,-0.2
11,AGTCACAT,0.469
12,AGTCAAAG,0.406
13,CAGACTCG,0.218
14,AGGCAGTC,0.213
15,CGGTAGGC,-0.178
16,CGGATTCA,0.194
17,TAAAGTTA,0.106
18,GCTACCAA,-0.00248
19,CGTCACCC,-0.258
20,CCTCACAA,0.038
21,ATGTCACG,-0.123
22,CGGGAGTA,-0.0367
23,GTCCTCGA,0.197
24,AGTACCAC,0.0908
25,AGCTTTCA,-0.0821

row,Sequence,PBM E-score
1,CTGGAGTC,0.39
2,ATAAAGAC,0.196
3,GGTCACAC,-0.00398
4,CGAAGTCG,0.286
5,ACAAGTCT,0.0793
6,AATTCATA,0.0256
7,CACAGATA,-0.0649
8,CGCCCTTC,-0.212
9,CCGCCAAG,-0.149
10,GAGGACTC,0.387
11,ACGCACAG,-0.247
12,AATAATCG,0.104
13,TACTTATA,0.116
14,CCAGAACC,-0.1
15,CCAGAATC,0.0913
16,CATTAGAC,0.0825
17,GGTGAGCA,-0.00163
18,GTAGTCCA,0.262
19,GGGAGTAA,0.00383
20,CGAGACAC,0.13
21,TCATATGA,0.393
22,CACTATAC,-0.184
23,CGAGGCTA,-0.0432
24,CCGAGTCA,0.467
25,AATCTTCG,0.25

row,Sequence,PBM E-score
1,CCTTAGCG,0.0566
2,ACTCACAC,0.364
3,ACGCGAGC,-0.0659
4,ACCAGTCC,-0.0297
5,CCGTTATC,0.0125
6,GACTAAAC,0.435
7,AGTCAGAA,0.434
8,AGGATTCA,0.24
9,AGACCAGG,-0.166
10,GGACTCAA,0.409
11,AAGGAGTG,-0.187
12,GATGCTCC,-0.345
13,TATCACCA,-0.0277
14,TGGCGCAA,-0.15
15,ATTAGAAT,0.186
16,ACCTGGTG,-0.0925
17,CAACTCCC,-0.15
18,ACTGCGGA,-0.0234
19,AAGTCATT,0.454
20,TGAGTACA,0.376
21,ATAGAGTA,0.134
22,GAGGACAA,-0.195
23,CCTAAGTC,0.276
24,AGAGAGTA,0.121
25,CCGTCTCA,0.0264

row,Sequence,PBM E-score
1,GGACGTCA,-0.0394
2,GACGACTC,0.442
3,ACATGACA,0.155
4,AGACACCG,0.11
5,AACTAGCG,-0.119
6,GACTAAGC,0.42
7,AATAGTCG,0.346
8,AATCAGCC,0.355
9,AGATGACT,0.487
10,CTTCAGGA,0.00919
11,ATCAGGGG,-0.00776
12,AGGTCACC,0.00721
13,CTAATCAA,0.264
14,TACTATCA,0.0134
15,CGTCATGA,0.253
16,CCATCCTA,0.0627
17,ACCAGACT,0.0775
18,AAGGAGTC,0.412
19,CTGCTAAA,-0.141
20,TAATCACA,0.419
21,GGTAATGA,0.189
